Assay outcomes from PubChem BioAssay.
Compounds with a hit are over-represented: about 4.2% of the library has one in this group of screens.
NALP1 inh = NALP1 inflammasome inhibitors in reconstituted yeast, colorimetric, S. cerevisiae, triplicate retest | S. cerevisiae NALP1/ASC/caspase-1 growth, X-gal OD620, 72 h | AID 2071, 2009 | 280,000 tested, 0.61% active | inhibition, % at 10 µM; in the data active means inhibition mostly above about 24%, no sharp cut-off; inactive means mostly below about 32%
PfHsp90 yeast 2 = growth inhibition of PfHsp90-expressing yeast, primary screen, antimalarial PfHsp90 inhibitor project, S. cerevisiae, BacTiter-Glo luminescence, single point, set 2. BacTiter-Glo ATP, 48 h; yeast lacking PDR1 and PDR3 efflux regulators. 310,000 tested, 0.32% active. inhibition, % at 9.4 µM;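 active means every replicate shows inhibition above about 80%, whatever the replicate mean, limit read from the data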
TIM10 inh = growth inhibitors of isogenic TIM10 control yeast, primary screen, counter-screen for tim10-1 yeast inhibitor project, luminescence, uHTS | S. cerevisiae TIM10 strain growth, BacTiter-Glo luminescence, 24 h | inhibition, % at 10 µM | 330,000 tested, 1.4% active | AID 463195, 2010;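 active means inhibition of 40% or more at the single tested concentration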;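 further: wild-type TIM10 isogenic control strain grown at permissive 25 °C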
NALP3 yeast inh = NALP3 inflammasome inhibitors in reconstituted yeast, primary screen, luminescence, uHTS | AID 2825, 2010 | inhibition, % at 10 µM | Yeast reconstituted NLRP3/ASC/caspase-1, beta-gal luminescence, 24 h | 330,000 tested, 0.39% active;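 active means inhibition of 50% or more; inactive means inhibition below 50%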
tim23-1 inh = growth inhibitors of tim23-1 mutant yeast, primary screen, luminescence, uHTS; S. cerevisiae tim23-1 growth, BacTiter-Glo luminescence, 24 h; inhibition, % at 20 µM; 330,000 tested, 1.3% active; AID 463212, 2010;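 active means growth inhibition of the mutant yeast at or above 50%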;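 further: temperature-sensitive mutant grown at 25 °C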
tim10-1 inh = growth inhibitors of tim10-1 mutant yeast, primary screen, luminescence, uHTS; S. cerevisiae tim10-1 ts strain growth, BacTiter-Glo, 24 h; inhibition, % at 20 µM; 330,000 tested, 2.2% active; AID 463190, 2010;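 active means inhibition of at least 40%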;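 further: mutant grown at 25 °C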
NALP3 confirm = NALP3 inhibitors retested in yeast, confirmation, luminescence, single concentration; shares compounds with NALP3 yeast inh; yeast expressing human NALP3; inhibition, % at 10 µM; 1,300 tested, 81% active; AID 435006, 2010; in the data active means inhibition above about 48%
Casp1 ASC ctr = CASP1-PYCARD signaling inhibition in yeast, confirmatory test, counterassay for NLRP3 inhibitor program, one-dose; shares compounds with NALP3 yeast inh; yeast expressing Caspase-1-ASC, luminescence counter screen; inhibition, % at 10 µM; 1,000 tested, 66% active; AID 488784, 2010
NALP3 yeast rt = NALP3 inhibitors in yeast, repeat test, confirmation, luminescence, single concentration, retest; 1,000 tested, 53% active; shares compounds with NALP3 yeast inh; inhibition, % at 10 µM; AID 488794, 2010; yeast expressing human NALP3, luminescence read-out
Large screens that a line does not name were inactive (follow-up assays come after a bar, where shown). Unless noted, no stated cut-off is given here; in the data, active means inhibition above about 50%; inactive means the rest.

CC(C)OC(=O)CSc1nc(N2CCOCC2)c2c(c1C#N)CC(C)(C)OC2	none
O=C1C(=C(O)c2ccccc2)C(=O)c2ccccc21	none
O=C(Nc1cccc(-n2cnnn2)c1)c1ccoc1COc1ccc(Cl)cc1	none
NCCc1nnc(SCC(=O)Nc2cccc(Cl)c2)o1	NALP3 yeast inh 52 | NALP3 confirm 75 | Casp1 ASC ctr 57 | NALP3 yeast rt 68
CCCCCCCCNC(=O)/C(C#N)=C/c1ccc2c(c1)OCCO2	none
Cn1c(=O)c(C(=O)NNC(=O)c2ccccc2F)c(O)c2ccccc21	NALP3 yeast inh 64 | NALP3 confirm 82 | Casp1 ASC ctr inactive | NALP3 yeast rt 54
CC1CCCCN1S(=O)(=O)c1cnc(Cl)c(Br)c1 (stereo not given)	NALP3 yeast inh 55 | NALP3 confirm 54
O=C1C(=C(c2ccccc2)c2ccccc2)Nc2ccccc21	NALP3 yeast inh 62 | NALP3 confirm inactive
Cc1nc2sc(-c3ccccc3)cc2c(=O)n1-n1cccc1	NALP3 yeast inh 52 | NALP3 confirm 71 | Casp1 ASC ctr 58 | NALP3 yeast rt inactive
Cc1cc(C)nc(N/N=C/c2ccccc2OCc2ccc(Br)cc2)n1	none
Cc1ccccc1NC(=O)CCS(=O)(=O)c1ccc(Br)s1	none
Cc1ccc(CNc2cnn(C34CC5CC(CC(C5)C3)C4)c(=O)c2Cl)cc1	NALP3 yeast inh 53 | NALP3 confirm 49 | Casp1 ASC ctr inactive | NALP3 yeast rt inactive
Nc1ccc(-c2cc3ccccc3oc2=O)cc1	none
Cc1cc(C)c2c(n1)sc1c(N3CCCCC3)ncnc12	none (no result: NALP1 inh)
Cc1cccc(C(=O)Nc2scc(-c3ccc(Br)cc3)c2C(=O)O)c1	NALP3 yeast inh 61 (no result: NALP1 inh) | NALP3 confirm 61 | Casp1 ASC ctr inactive | NALP3 yeast rt inactive
Cc1cccc(NCc2cc(Cl)ccc2O)n1	NALP3 yeast inh 51 | NALP3 confirm inactive | Casp1 ASC ctr inactive | NALP3 yeast rt inactive
Cc1cc(C)c(C)c(S(=O)(=O)N2CCC(C(=O)NCC(c3ccccc3)N(C)C)CC2)c1C (stereo not given)	none
COc1cccc(C(=O)Oc2cc(N)n(S(=O)(=O)c3ccc(C)cc3)n2)c1OC	none
COc1cccc(NC(=O)c2cnn(-c3ccccc3)c2C)c1	NALP3 yeast inh 51 | NALP3 confirm 59 | Casp1 ASC ctr inactive | NALP3 yeast rt inactive
Cc1ccc(-c2cc(NC(=O)CCl)n(-c3ccccc3)n2)cc1	NALP3 yeast inh 54 (no result: NALP1 inh) | NALP3 confirm inactive
COc1cc(C(C(=O)NC2CCCC2)N(C(=O)c2snc(C(N)=O)c2N)c2ccccc2)cc(OC)c1OC (stereo not given)	none
O=C(Nc1nc2ccccc2[nH]1)c1ccc(F)cc1	none (no result: PfHsp90 yeast 2)
Cn1c(SCc2nc(-c3ccc(Cl)cc3)no2)nnc1-c1ccco1	NALP3 yeast inh 53 | NALP3 confirm 66 | Casp1 ASC ctr inactive | NALP3 yeast rt inactive
CCS(=O)(=O)c1ncc(Cl)c(C(=O)Nc2ccc(C)cc2)n1	none
c1ccc(-n2ncc3c(N4CCCCC4)ncnc32)cc1	NALP3 yeast inh 60 | NALP3 confirm 61 | Casp1 ASC ctr 69 | NALP3 yeast rt 61
O=C(NC(=S)NNC(=O)c1ccccc1O)c1ccc(F)cc1	NALP3 yeast inh 50 | NALP3 confirm 67 | Casp1 ASC ctr inactive | NALP3 yeast rt 52
COc1ccc(NC(=O)CSc2nncc3ccccc23)cc1	none
O=C(Nc1ccc(N2CCCCC2)cc1)C(Cl)c1ccccc1 (stereo not given)	NALP3 yeast inh 50 | NALP3 confirm 56 | Casp1 ASC ctr inactive | NALP3 yeast rt inactive
CC(=O)c1cc(CC(=O)N2CCc3c([nH]c4ccccc34)C2c2ccccn2)cs1 (stereo not given)	none
COc1ccc(C(=O)NC(=S)NC(C)C)cc1Br	none
CCOc1cc(C=O)ccc1OCCSc1ccc(C)cc1	NALP3 yeast inh 65 | NALP3 confirm 69 | Casp1 ASC ctr 65 | NALP3 yeast rt inactive
CCOc1ccc(C(=O)Nc2cc(-c3nc4ccccc4[nH]3)ccc2Cl)cc1[N+](=O)[O-]	NALP1 inh 56, NALP3 yeast inh 78 | NALP3 confirm inactive
N#Cc1ccc(NC(=O)Nc2ccc(Cl)cc2)cc1	NALP1 inh 71, NALP3 yeast inh 72 | NALP3 confirm 57 | Casp1 ASC ctr inactive | NALP3 yeast rt 60
CC(Cc1cccnc1)NC(=O)c1ccccc1OC1CCN(S(C)(=O)=O)CC1 (stereo not given)	none
COc1ccc(NCCC(O)c2ccc(Cl)cc2)cc1 (stereo not given)	NALP3 yeast inh 59 | NALP3 confirm 67 | Casp1 ASC ctr inactive | NALP3 yeast rt inactive
CCCc1ccc(C#N)c(SC2CC(=O)N(c3ccc(OC)cc3)C2=O)n1 (stereo not given)	none
Cc1nc2c3ccccc3nc(NNC(=O)CCC(=O)NCCN3CCN(c4ccccc4F)CC3)n2n1	NALP3 yeast inh 52 | NALP3 confirm 76 | Casp1 ASC ctr 54 | NALP3 yeast rt 71
CCn1c(SCC(=O)OC2CCCCC2)nc2ccccc2c1=O	NALP3 yeast inh 51 | NALP3 confirm 71 | Casp1 ASC ctr 50 | NALP3 yeast rt inactive
Nc1c2c(=O)oc(-c3ccccc3)cc2nn1-c1ccccc1	NALP3 yeast inh 51 | NALP3 confirm 68 | Casp1 ASC ctr 54 | NALP3 yeast rt inactive
O=Cc1c[nH]c2ccc(NC(=O)OCc3ccccc3)cc12	none (no result: NALP1 inh, TIM10 inh, NALP3 yeast inh, tim23-1 inh, tim10-1 inh)
Cc1ccc(-c2nc3ccccc3[nH]2)cc1NC(=O)c1ccc2c(c1)OCO2	NALP3 yeast inh 60 | NALP3 confirm 59 | Casp1 ASC ctr 56 | NALP3 yeast rt 59
CCc1cccc(NC(=O)c2cnn(-c3ccccc3)c2C)c1	NALP3 yeast inh 59 | NALP3 confirm 67 | Casp1 ASC ctr 57 | NALP3 yeast rt 67
Cc1ccc(NC(=O)c2cnn(-c3ccccc3)c2C)cc1	none
CCOc1ccccc1NS(=O)(=O)c1ccc(-c2cnc(C3CC3)o2)cc1	none
O=C(COc1ccccc1/C=C1\SC(=O)NC1=O)Nc1ccccc1	none
Cc1ccccc1OCCn1c(=S)[nH]c2ccccc21	NALP3 yeast inh 53 | NALP3 confirm 79 | Casp1 ASC ctr 67 | NALP3 yeast rt inactive
